Measurements from PubChem BioAssay (NCATS).
Records with an inconclusive call do not appear. Unmarked numbers belong to inactive results. Activity calls are given as the source filed them. Calls come from the whole dose curve; as a rule, active = well fitted cell-killing curve with a large enough effect; inconclusive = small, poorly fitted or top-dose-only effect, or effect the other way; inactive = no such curve, though single readings can be large or run the other way.

Experiment: Viability qHTS for spleen associated tyrosine kinase inhibitor (SYKi) drug resistant MV4-11 cells (AID 1963824); note: nearly all actives have a fitted effect of over 35% in size
Conditions: SYKi-resistant MV4-11 viability, CellTiter-Glo, 72 h; series mostly up to 45 µM; viability, % of control: at the top concentration
Summary of the method: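 CellTiter-Glo luminescence, read 10 min after reagent addition, reports viability after a 72 hr compound exposure. Cells are an MV4-11 line made resistant to SYK inhibition, seeded at 500 per well onto compound-containing plates.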
Potency is the fitted concentration of half-maximal effect.

Structure (SMILES) | viability, % of control | Potency
C=C(C)C1Cc2cc(C(=O)OC3OC(CO)C(O)C(O)C3O)ccc2O1 (stereo not drawn) | 77.5% | –
Cc1ccc(CNc2ncnc3ccc(-c4ccc(CO)o4)cc23)o1 | – | 5.17 µM (active)
COC(=O)[C@H](Cc1ccc([N+](=O)[O-])cc1)NC(=O)c1cccc2ccccc12 | – | 4.11 µM (active)
COC1CC(=O)C23C(=O)NC(CC(C)C)C2C(C)C(C)=CC3/C=C(\C)CCC(O)C1O (stereo not drawn) | – | 1.78 µM (active)
COc1ccccc1-c1nc(SCC(=O)Nc2ccc(C)c(C)c2)n[nH]1 | – | 16.4 µM (active)
COC(=O)C1C(c2ccc(O)cc2)C(C(=O)OC)C1c1ccc(O)cc1 (stereo not drawn) | – | 10.1 µM (active)
O=C(/C=C/c1ccc(O)cc1)OC[C@H]1O[C@@H](OC(=O)/C=C/c2ccccc2)[C@H](O)[C@@H](O)[C@@H]1O | 87.9% [at 17.3 µM] | –
CCN(CC)CCNC(=O)c1c(C)[nH]c(/C=C2\C(=O)Nc3ccc(Cl)cc32)c1C | – | 0.0146 µM (active)
Cc1nc(C)c(CN2CCN(C(c3ccc(F)cc3)c3ccc(F)cc3)CC2)nc1C | – | 14.8 µM (active)
COc1ccccc1NC(=O)Nc1ccc2ccccc2c1 | – | 20.6 µM (active)
CC(=O)C1=C(O)C2c3c[nH]c4cccc(c34)CC2C(C)(C)N(C)C1=O (stereo not drawn) | – | 23.1 µM (active)
O=C1OC(c2ccc(O)cc2)(c2ccc(O)cc2)c2ccccc21 | – | 18.8 µM (active)
COc1cc(F)c(F)c(Nc2ccc(I)cc2F)c1NS(=O)(=O)C1(CC(O)CO)CC1 (stereo not drawn) | – | 0.58 µM (active)
CC(=O)NC(C(=O)O[C@H]1CCC(C)(C)[C@@H]2CC=C3C(=O)OCC3(O)[C@@]12C)C(C)C (stereo partly drawn) | – | 3.6 µM (active)
C[C@@H]1O[C@@H](O[C@H]2[C@@H]3C=CO[C@@H](O[C@@H]4O[C@H](CO)[C@@H](O)[C@H](O)[C@H]4O)[C@@H]3[C@@]3(CO)O[C@@H]23)[C@H](O)[C@H](OC(=O)/C=C/c2ccccc2)[C@H]1O | – | 6.11 µM (active)
COC(=O)[C@]1(C)CCC[C@@]2(C)C(=O)CC[C@H]3C(=O)C=C(CC[C@@H]21)C3O (stereo partly drawn) | 91.2% | –
CC1(C)CC[C@]2(C(=O)O)CC[C@]3(C)C(=CCC4[C@@]5(C)C(=O)C[C@H](O)[C@@](C)(CO)C5CC[C@]43C)[C@@H]2C1 (stereo partly drawn) | 63.3% [at 17.3 µM] | –
O=C1NC(Cc2c[nH]c3ccccc23)C(=O)NC1Cc1c[nH]c2ccccc12 (stereo not drawn) | 79.4% | –
